# Experimental data from PubChem BioAssay (NCATS).
# A number with no mark means an inactive call. Records with an inconclusive call do not appear. Where a call stands in place of a potency, no number is given. Calls of active or inactive are those of the source. Unless noted, calls come from the whole dose curve; as a rule, active = well fitted curve in the direction sought with a large enough effect; inconclusive = small, poorly fitted or top-dose-only effect, or another doubt; inactive = no such curve, though single readings can be large; an effect the other way counts as inactive or inconclusive.
# What was measured:
# [1] = qHTS for inhibitors of adenylyl cyclases using a fission yeast platform: a pilot screen against the NCATS LOPAC library (AID 1347410)
# Procedure, shortened: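 S. pombe CHP2027 (AC9-GNAS-PDE4D2) carrying PKA-repressed fbp1-GFP, incubated 18 h at 30C in EMM with LOPAC compounds at up to 57 uM. GFP gain-of-signal read by laser scanning cytometry; DMSO negative control.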
# [2] = Validation qHTS assay for inhibitors of Activation Induced Cytidine Deaminase (AID): UDG Counterscreen signal (AID 1347427)
# Procedure, shortened: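 Fluorescence at 560 nm excitation, 665 nm emission reports UDG signal after 250 mM NaOH (2x) addition and 30 min. Enzymes (AID 1 uM, UDG 2 U/mL, at 4/3x) preincubated 10 min with compound, then 4 h with 4x 250 nM DJC20/DJC23 substrate at room temperature.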
# [3] = molecular target: Single-stranded DNA cytosine deaminase (Homo sapiens) (UniProt Q9GZX7); assay: Validation qHTS assay for inhibitors of Activation Induced Cytidine Deaminase (AID): AID signal (AID 1347429)
# Single-stranded DNA cytosine deaminase (Homo sapiens), sequence (Q9GZX7 whole entry, looked up): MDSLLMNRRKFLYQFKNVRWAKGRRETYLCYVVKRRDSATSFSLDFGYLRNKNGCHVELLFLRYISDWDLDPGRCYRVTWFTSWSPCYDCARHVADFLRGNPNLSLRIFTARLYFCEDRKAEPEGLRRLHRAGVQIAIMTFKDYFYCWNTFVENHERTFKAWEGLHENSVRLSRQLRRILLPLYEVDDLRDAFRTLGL
# Procedure, shortened: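 AID+UDG coupled FRET deamination; cpds up to 114 uM final; DJC20/DJC23 substrate, 4 hr RT; NaOH stop, 30 min RT; read Ex 540/Em 590.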
# [4] = qHTS to identify inhibitors of the type 1 interferon - major histocompatibility complex class I in skeletal muscle: primary screen against the NCATS Mechanism Interrogation Plate v5.0 (MIPE) Libary (AID 1347411); note: nearly all actives have a fitted effect of over 65% in size; note: potency is the fitted concentration of half-maximal effect
# Procedure, shortened: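 HLA-B HiBit myoblasts, dexamethasone-free medium + 4 ng/ml IFN-b, 24 h compound, 11-pt 1:3 from 46 uM final. Readout: Nano-Glo HiBiT lytic luminescence after 10 min lysis, RT.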
# [5] = molecular target: Protein phosphatase 1D (Homo sapiens) (UniProt O15297); assay: RapidFire Mass Spectrometry qHTS Assay for Modulators of WT P53-Induced Phosphatase 1 (WIP1) (AID 1347424); note: potency is the fitted concentration of half-maximal effect; for activity change, negative = inhibition: series mostly up to about 63 µM
# Protein phosphatase 1D (Homo sapiens), sequence (O15297 whole entry, looked up): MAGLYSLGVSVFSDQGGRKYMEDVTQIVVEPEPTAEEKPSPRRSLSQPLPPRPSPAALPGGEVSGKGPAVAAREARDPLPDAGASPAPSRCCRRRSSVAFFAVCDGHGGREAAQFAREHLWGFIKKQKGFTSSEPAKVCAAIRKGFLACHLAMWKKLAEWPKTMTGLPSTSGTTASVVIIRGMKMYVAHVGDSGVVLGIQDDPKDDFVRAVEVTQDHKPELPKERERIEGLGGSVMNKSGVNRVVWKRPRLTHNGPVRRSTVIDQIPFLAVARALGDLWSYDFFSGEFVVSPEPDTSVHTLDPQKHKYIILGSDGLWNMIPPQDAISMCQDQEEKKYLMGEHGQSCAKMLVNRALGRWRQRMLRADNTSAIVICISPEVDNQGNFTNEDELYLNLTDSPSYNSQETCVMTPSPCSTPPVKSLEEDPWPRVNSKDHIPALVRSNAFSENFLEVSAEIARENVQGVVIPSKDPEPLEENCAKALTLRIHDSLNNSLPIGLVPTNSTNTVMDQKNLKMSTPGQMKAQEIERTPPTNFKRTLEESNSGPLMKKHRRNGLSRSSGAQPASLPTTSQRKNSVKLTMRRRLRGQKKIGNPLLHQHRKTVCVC
# Procedure, shortened: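 RapidFire MS readout of dephosphorylated VEPPL-S-QETFS product, with 1 uM isotope-labelled peptide standard. Reaction: 10 nM WIP1, 2 uM phosphopeptide substrate, 5 min, room temperature, after 1 h compound preincubation; stopped with 0.5% formic acid.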
# [6] = molecular target: Protein phosphatase 1D (Homo sapiens) (UniProt O15297); assay: Rhodamine-PBP qHTS Assay for Modulators of WT P53-Induced Phosphatase 1 (WIP1) (AID 1347425)
# Procedure, shortened: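 WIP1 (5 nM final) was preincubated with compound for 1 hour at room temperature. It then dephosphorylated 10 uM VEPPL-pS-QETFS peptide in Tris-HCl pH 7.5 with 30 mM MgCl2. Released Pi was detected by 10 uM Rh-PBP fluorescence (ex 525/em 598 nm) read at 1-min intervals for 11 min, as delta f1 - f0.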
# [7] = Primary qHTS for inhibitors of SARS-S pseudo-typed particle cell entry (AID 1479145; calls by dose curve; note: series mostly up to about 57 µM; nearly all actives have a fitted effect of over 45% in size)
# [8] = Primary qHTS for Huh7 cytotoxicity: counterscreen for inhibitors of MERS-S pseudotyped particle cell entry (AID 1479147; calls by dose curve)
# [9] = Primary qHTS for inhibitors of MERS-S pseudo-typed particle cell entry (AID 1479149; calls by dose curve; note: series mostly up to about 57 µM; nearly all actives have a fitted effect of over 60% in size)
# [10] = Primary qHTS for Vero E6 cytotoxicity: counterscreen for inhibitors of SARS-S pseudo-typed particle cell entry (AID 1479150; calls by dose curve)
# [11] = Confirmatory qHTS for VERO E6 Cytotoxicity Assay: Counterscreen for SARS-CoV-2 CPE Assay (AID 1508605; calls by dose curve; note: series mostly up to about 20 µM; nearly all actives have a fitted effect of over 60% in size)
# [12] = Confirmatory qHTS for activators (rescue) of SARS-CoV-2 Cytopathic Effect (CPE) (AID 1508606; calls by dose curve; note: potency is the fitted concentration of half-maximal effect; nearly all actives have a fitted effect of over 70% in size)
smiles,measurement,setting,value
NC(=O)CN1CC(O)CC1=O (stereo not drawn),outcome,[1],inactive
same,outcome,[2],inactive
same,outcome,[3],inactive
CCOC(=O)Nc1ccc(NCc2ccc(F)cc2)cc1N,Potency,[4],inactive
CN1[C@H]2CC(O)C[C@H]1[C@H]1O[C@H]12 (stereo partly drawn),Potency,[4],inactive
CC(=O)Nc1ccc(OC[C@](C)(O)C(=O)Nc2ccc([N+](=O)[O-])c(C(F)(F)F)c2)cc1,Potency,[4],inactive
NC1CC1c1ccccc1 (stereo not drawn),outcome,[1],inactive
same,outcome,[2],inactive
same,outcome,[3],inactive
CN1C2CCC1CC(OC(=O)c1cc(Cl)cc(Cl)c1)C2 (stereo not drawn),outcome,[1],inactive
same,outcome,[2],inactive
same,outcome,[3],inactive
Clc1ccccc1C(c1ccccc1)(c1ccccc1)n1cccn1,Potency,[4],inactive
CC1=C(O)C(=O)C=C2C1=CC=C1[C@@]2(C)CC[C@@]2(C)[C@@H]3C[C@](C)(C(=O)O)CC[C@]3(C)CC[C@]12C,Potency,[4],0.829 µM (active)
COC1=C[C@@H]2[C@@H]3Cc4ccc(OC)c(O)c4[C@]2(CCN3C)CC1=O,Potency,[4],inactive
CNCCc1c[nH]c2ccc(O)cc12,outcome,[1],inactive
same,outcome,[2],inactive
same,outcome,[3],inactive
C#CCOC(=O)C1=CCCN(C)C1,outcome,[1],inactive
same,outcome,[2],inactive
same,outcome,[3],inactive
O=C(NCC1CCOCC1)c1cnc(Nc2ccc(Cl)cc2Cl)nc1C(F)(F)F,Potency,[4],inactive
CCc1c(C(=O)C(N)=O)c2c(OCC(=O)O)cccc2n1Cc1ccccc1,Potency,[4],inactive
C#CC1(O)CCC2C3CCC4=CC(=O)CCC4(C)C3CCC21C (stereo not drawn),Potency,[4],inactive
CC(=O)NCCc1c[nH]c2ccccc12,outcome,[1],inactive
same,outcome,[2],inactive
same,outcome,[3],inactive
CNCCc1ccc(O)c(O)c1,outcome,[1],inactive
same,outcome,[2],inactive
same,outcome,[3],inactive
Cn1cnc(CCN)c1,outcome,[1],inactive
same,outcome,[2],inactive
same,outcome,[3],inactive
NC(CCP(=O)(O)O)C(=O)O (stereo not drawn),outcome,[1],inactive
same,outcome,[2],inactive
same,outcome,[3],inactive
COc1cc(C(O)CN)ccc1O (stereo not drawn),outcome,[1],inactive
same,outcome,[2],inactive
same,outcome,[3],inactive
CCCC[N+]1(C)[C@H]2CC(OC(=O)[C@H](CO)c3ccccc3)C[C@H]1[C@H]1O[C@H]12 (stereo partly drawn),Potency,[4],inactive
CSCC[C@@H](NC(=O)[C@@H](Cc1ccccc1)NC(=O)CNC(=O)CNC(=O)[C@@H](N)Cc1ccc(O)cc1)C(=O)O,Potency,[4],inactive
NC(=NCCC[C@H](N)C(=O)O)N[N+](=O)[O-],outcome,[1],inactive
same,outcome,[2],inactive
same,outcome,[3],inactive
C[C@]12N[C@H](Cc3ccccc31)c1ccccc12,outcome,[1],inactive
same,outcome,[2],inactive
same,outcome,[3],inactive
CC(=O)[C@H]1CCC2C3CC[C@H]4C[C@H](O)CC[C@]4(C)C3CC[C@@]21C (stereo partly drawn),outcome,[1],inactive
same,outcome,[2],inactive
same,outcome,[3],inactive
CN[C@@H]1C[C@@H](c2ccc(Cl)c(Cl)c2)c2ccccc21,outcome,[1],inactive
same,outcome,[2],inactive
same,outcome,[3],inactive
O=C1CCCN1CC#CCN1CCCC1,outcome,[1],inactive
same,outcome,[2],inactive
same,outcome,[3],inactive
CS(=N)(=O)CC[C@H](N)C(=O)O (stereo partly drawn),outcome,[1],inactive
same,outcome,[2],inactive
same,outcome,[3],inactive
CCCCCCCCCC(CC)c1ccc(S(=O)(=O)O)cc1 (stereo not drawn),Potency,[5],1 µM (active)
CCOP(=O)(NC(C)C)Oc1ccc(SC)c(C)c1 (stereo not drawn),Potency,[5],inactive
same,outcome,[6],inactive
C[C@](O)(COc1ccc(C#N)cc1)C(=O)Nc1ccc(C#N)c(C(F)(F)F)c1,Potency,[4],inactive
O=C1C=CC[C@@H]2[C@H]3CCCN4CCC[C@@H](CN12)[C@@H]34,Potency,[4],inactive
CC(C)(O)C(=O)Nc1ccc([N+](=O)[O-])c(C(F)(F)F)c1,Potency,[4],inactive
O=c1cccc2n1CC1CNC[C@H]2C1,Potency,[4],inactive
S=C(SSC(=S)N1CCCCC1)N1CCCCC1,Potency,[5],inactive
same,outcome,[6],inactive
Nc1c(Cl)c(Cl)c(Cl)c(Cl)c1Cl,Potency,[5],inactive
same,outcome,[6],inactive
O=[N+]([O-])c1c2ccccc2cc2ccccc12,Potency,[5],inactive
Cc1[nH]nc2ccc(-c3cncc(OC[C@@H](N)Cc4c[nH]c5ccccc45)c3)cc12,Potency,[4],2.62 µM (active)
Cc1ccccc1-n1c(Cn2cnc3c(N)ncnc32)nc2cccc(C)c2c1=O,Potency,[4],inactive
CCN(CC)C(=O)c1ccc(C2=CC3(CCNCC3)Oc3cccc(O)c32)cc1,Potency,[4],inactive
O=S(=O)(F)Cc1ccccc1,Potency,[4],inactive
Nc1ccc(N=Nc2ccccc2)cc1,Potency,[5],inactive
COc1nn(CSP(=S)(OC)OC)c(=O)s1,Potency,[5],inactive
C[C@]12CC[C@@H]3[C@@H](CCC4=CC(=O)CC[C@@H]43)[C@@H]1CC[C@@H]2OC(=O)CCc1ccccc1,Potency,[4],inactive
CN(C)[C@@H]1C(=O)C(C(N)=O)=C(O)[C@@]2(O)C(=O)C3=C(O)c4c(O)cccc4[C@@](C)(O)[C@H]3[C@H](O)[C@@H]12,Potency,[4],inactive
same,Potency,[7],inactive
same,Potency,[8],inactive
same,Potency,[9],inactive
same,Potency,[10],inactive
Cc1ccccc1-n1c(Cn2ncc3c(N)ncnc32)nc2cccc(C)c2c1=O,Potency,[4],inactive
O=C(N[C@@H](COc1ccc2[nH]c(=O)[nH]c2c1)c1ccccc1)c1cccn(Cc2ccc(F)c(F)c2)c1=O,Potency,[4],inactive
CCCCOC(=O)c1ccccc1C(=O)OCc1ccccc1,Potency,[5],inactive
same,outcome,[6],inactive
O=S(=O)(O)C(F)(F)C(F)(F)C(F)(F)C(F)(F)C(F)(F)C(F)(F)C(F)(F)C(F)(F)F,Potency,[5],1.58 µM (active)
CC(C)[C@H]1C(=O)N[C@H](CO)Cc2c[nH]c3cccc(c23)N1C,Potency,[4],inactive
same,Potency,[11],inactive
same,Potency,[12],1.39 µM (active)
C[C@]12CC[C@H]3[C@@H](CCC4=CC(=O)CC[C@@]43C)[C@H]1CC[C@H]2OC(=O)CCC1CCCC1,Potency,[4],inactive
Nc1ccc([N+](=O)[O-])cc1,Potency,[5],inactive
same,outcome,[6],inactive
c1ccc2c(CN3CCNCC3)cccc2c1,Potency,[4],inactive
Oc1ccc2c3c1O[C@H]1[C@@H](O)C=C[C@H]4[C@@H](C2)NCC[C@@]341,Potency,[5],inactive
same,outcome,[6],inactive
CC1=C(C(=O)O)N2C(=O)[C@@H](N)[C@H]2SC1,"activity change, negative = inhibition",[5],5.52% [at 26.6 µM]
same,"activity change, negative = inhibition",[6],6.57% [at 23.8 µM]
O=C(Oc1ccc([N+](=O)[O-])cc1)N1CCC(C(O)(c2ccc3c(c2)OCO3)c2ccc3c(c2)OCO3)CC1,Potency,[4],inactive
CCN1C[C@]2(OC(=O)c3ccccc3NC(C)=O)CC[C@H](OC)[C@@]34[C@H]5CC6[C@@H](OC)C[C@](O)(C(C[C@@H]23)[C@@H]14)[C@@]5(O)[C@@H]6OC,Potency,[4],inactive
CC(C)(C)C(O)C(Oc1ccc(Cl)cc1)n1cncn1 (stereo not drawn),Potency,[5],inactive
same,outcome,[6],inactive
